Laboratory results reported in PMC7862700, “An all-to-all approach to the identification of sequence-specific readers for epigenetic DNA modifications on cytosine”.

Experiments:
Assay in all cases: DAPPL (digital affinity profiling via proximity ligation, sequencing); 10 mM Tris-HCl pH 7.5, 50 mM NaCl, 1 mM DTT, 4% glycerol, room temperature, 30 min; GST-TFs on glutathione beads, 16-mer random dsDNA library, 0.1% formaldehyde crosslink after washing; high values mean tight binding
Settings in all cases: protein: recombinant; tags: N-terminal GST; dsDNA, one strand shown
[1] = biological target: ELF4 (Homo sapiens, UniProt Q99607 1-663)
Outline: (§1)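 Pools were built from human transcription factors expressed in yeast as GST fusions, captured on glutathione beads and DNA-barcoded, along with a tag-only sample. Incubation with 200 nmole of a 16-mer random double-stranded DNA library lasted 30 min at room temperature in Tris/NaCl/DTT/glycerol buffer, and was followed by washing, 0.1% formaldehyde crosslinking, proximity ligation, PCR amplification and Illumina NextSeq500 sequencing. Binding signal is the quotient of each hexamer's read frequency for a factor and its frequency for the tag-only sample.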

[2] = biological target: T1, ETV2 (Homo sapiens, UniProt O00321 1-342)
T1 sequence: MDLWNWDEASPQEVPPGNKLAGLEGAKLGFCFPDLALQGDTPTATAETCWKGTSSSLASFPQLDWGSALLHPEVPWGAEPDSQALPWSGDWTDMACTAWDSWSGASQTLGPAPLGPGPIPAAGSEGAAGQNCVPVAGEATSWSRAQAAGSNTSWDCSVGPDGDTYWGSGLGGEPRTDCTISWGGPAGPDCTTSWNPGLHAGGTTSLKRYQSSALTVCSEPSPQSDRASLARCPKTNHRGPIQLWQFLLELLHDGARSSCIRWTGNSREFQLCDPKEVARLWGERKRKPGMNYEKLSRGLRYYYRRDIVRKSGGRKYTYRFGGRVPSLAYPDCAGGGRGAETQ
Outline: as §1

[3] = biological target: T2, ELF3 (Homo sapiens, UniProt P78545 1-371)
T2 sequence: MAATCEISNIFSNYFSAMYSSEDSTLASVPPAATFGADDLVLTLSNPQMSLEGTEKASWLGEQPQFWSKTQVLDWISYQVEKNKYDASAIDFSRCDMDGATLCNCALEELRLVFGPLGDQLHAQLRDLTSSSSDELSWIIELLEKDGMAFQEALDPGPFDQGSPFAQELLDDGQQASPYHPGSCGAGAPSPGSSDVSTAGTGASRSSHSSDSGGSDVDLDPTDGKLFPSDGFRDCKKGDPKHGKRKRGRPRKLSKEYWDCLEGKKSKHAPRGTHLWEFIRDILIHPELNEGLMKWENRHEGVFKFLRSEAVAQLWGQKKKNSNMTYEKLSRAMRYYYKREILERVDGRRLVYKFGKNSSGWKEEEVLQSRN
Outline: as §1

[4] = biological target: ETV1 (Homo sapiens, UniProt P50549 1-477)
Outline: as §1

[5] = biological target: T3, ERF (Homo sapiens, UniProt P50548 1-548)
T3 sequence: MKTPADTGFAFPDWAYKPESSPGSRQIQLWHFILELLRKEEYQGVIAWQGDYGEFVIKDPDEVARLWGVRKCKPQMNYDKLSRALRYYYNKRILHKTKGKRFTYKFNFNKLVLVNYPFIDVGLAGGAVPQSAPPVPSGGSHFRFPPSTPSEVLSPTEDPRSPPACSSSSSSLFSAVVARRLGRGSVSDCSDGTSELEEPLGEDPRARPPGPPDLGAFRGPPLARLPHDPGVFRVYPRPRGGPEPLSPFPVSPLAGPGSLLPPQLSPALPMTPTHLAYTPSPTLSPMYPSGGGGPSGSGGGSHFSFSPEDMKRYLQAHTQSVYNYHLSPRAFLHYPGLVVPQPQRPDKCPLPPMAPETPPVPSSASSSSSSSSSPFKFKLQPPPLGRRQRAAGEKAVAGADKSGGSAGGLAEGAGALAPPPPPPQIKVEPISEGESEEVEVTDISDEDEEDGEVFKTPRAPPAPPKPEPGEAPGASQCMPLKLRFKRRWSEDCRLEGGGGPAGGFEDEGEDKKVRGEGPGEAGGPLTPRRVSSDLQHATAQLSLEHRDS
Outline: as §1

[6] = biological target: T4, ETV3L (Homo sapiens, UniProt Q6ZN32 1-361)
T4 sequence: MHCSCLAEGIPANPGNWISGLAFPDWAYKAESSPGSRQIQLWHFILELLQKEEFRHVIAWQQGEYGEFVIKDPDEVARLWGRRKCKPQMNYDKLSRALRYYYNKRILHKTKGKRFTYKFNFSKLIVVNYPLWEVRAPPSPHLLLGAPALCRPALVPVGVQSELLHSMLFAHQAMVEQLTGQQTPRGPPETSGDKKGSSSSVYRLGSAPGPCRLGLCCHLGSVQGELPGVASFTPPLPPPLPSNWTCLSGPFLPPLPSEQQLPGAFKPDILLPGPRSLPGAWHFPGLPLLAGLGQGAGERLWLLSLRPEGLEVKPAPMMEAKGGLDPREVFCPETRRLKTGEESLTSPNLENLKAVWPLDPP
Outline: as §1

[7] = biological target: T5, ETS2 (Homo sapiens, UniProt P15036 1-469)
T5 sequence: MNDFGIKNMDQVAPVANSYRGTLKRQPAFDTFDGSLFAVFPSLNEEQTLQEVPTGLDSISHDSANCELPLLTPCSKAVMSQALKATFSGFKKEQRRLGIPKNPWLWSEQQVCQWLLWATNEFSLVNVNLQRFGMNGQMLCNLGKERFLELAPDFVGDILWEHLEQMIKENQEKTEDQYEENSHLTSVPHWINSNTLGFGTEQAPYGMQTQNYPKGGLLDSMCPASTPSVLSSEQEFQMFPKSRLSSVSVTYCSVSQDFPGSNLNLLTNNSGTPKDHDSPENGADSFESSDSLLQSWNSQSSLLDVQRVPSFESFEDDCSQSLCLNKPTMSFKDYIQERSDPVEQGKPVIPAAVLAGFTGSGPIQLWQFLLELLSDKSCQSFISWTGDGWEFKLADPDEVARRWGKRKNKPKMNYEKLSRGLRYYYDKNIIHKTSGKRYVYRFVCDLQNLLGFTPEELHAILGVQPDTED
Outline: as §1

[8] = biological target: T6, ETV7 (Homo sapiens, UniProt Q9Y603 1-341)
T6 sequence: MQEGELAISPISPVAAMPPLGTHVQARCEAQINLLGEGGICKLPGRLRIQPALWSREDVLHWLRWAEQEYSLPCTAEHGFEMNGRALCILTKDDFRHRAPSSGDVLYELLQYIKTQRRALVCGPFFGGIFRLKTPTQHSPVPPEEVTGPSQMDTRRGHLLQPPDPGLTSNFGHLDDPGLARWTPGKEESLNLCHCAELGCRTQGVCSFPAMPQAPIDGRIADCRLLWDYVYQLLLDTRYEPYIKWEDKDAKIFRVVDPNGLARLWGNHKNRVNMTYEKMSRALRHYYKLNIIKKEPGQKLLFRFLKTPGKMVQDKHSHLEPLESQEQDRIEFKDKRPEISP
Outline: as §1

[9] = biological target: T7, ETV3 (Homo sapiens, UniProt P41162-2 1-143)
T7 sequence: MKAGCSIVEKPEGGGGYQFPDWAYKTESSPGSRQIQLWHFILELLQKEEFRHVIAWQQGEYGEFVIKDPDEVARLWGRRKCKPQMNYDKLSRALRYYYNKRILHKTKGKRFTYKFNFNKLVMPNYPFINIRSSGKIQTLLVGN
Outline: as §1

[10] = biological target: ETV6 (Homo sapiens, UniProt P41212 1-452)
Outline: as §1

ELF4, sequence (Q99607 whole entry, the tested form may be a part): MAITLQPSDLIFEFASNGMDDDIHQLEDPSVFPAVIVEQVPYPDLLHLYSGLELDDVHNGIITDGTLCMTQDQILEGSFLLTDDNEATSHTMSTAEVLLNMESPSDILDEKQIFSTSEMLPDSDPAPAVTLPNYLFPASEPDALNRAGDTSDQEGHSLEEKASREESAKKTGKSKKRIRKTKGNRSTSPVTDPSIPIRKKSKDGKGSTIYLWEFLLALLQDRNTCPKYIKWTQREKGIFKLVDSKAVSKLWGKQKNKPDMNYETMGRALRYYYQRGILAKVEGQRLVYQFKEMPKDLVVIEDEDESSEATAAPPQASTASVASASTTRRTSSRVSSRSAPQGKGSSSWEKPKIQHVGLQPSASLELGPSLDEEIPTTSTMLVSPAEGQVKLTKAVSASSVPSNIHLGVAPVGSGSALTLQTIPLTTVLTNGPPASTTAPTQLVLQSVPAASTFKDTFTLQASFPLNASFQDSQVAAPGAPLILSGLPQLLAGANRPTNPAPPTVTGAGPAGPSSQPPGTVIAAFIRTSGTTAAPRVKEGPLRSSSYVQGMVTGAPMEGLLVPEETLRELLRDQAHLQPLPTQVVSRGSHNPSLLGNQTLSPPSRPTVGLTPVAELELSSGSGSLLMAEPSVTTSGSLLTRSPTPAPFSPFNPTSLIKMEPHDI
ETV1, sequence (P50549 whole entry): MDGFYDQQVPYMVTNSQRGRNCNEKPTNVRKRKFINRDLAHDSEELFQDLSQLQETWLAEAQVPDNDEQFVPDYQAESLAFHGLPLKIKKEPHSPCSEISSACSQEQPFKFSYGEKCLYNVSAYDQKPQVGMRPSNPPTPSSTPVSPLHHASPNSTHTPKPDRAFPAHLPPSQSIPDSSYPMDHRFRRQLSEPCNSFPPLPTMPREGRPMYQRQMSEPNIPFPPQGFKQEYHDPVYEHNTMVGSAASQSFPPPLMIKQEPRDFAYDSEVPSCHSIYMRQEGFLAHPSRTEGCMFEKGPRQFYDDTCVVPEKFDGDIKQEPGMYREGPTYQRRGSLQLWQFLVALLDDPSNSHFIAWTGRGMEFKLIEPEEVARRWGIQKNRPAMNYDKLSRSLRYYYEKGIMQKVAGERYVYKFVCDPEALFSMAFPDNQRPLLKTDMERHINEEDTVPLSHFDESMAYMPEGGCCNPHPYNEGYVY
ETV6, sequence (P41212 whole entry): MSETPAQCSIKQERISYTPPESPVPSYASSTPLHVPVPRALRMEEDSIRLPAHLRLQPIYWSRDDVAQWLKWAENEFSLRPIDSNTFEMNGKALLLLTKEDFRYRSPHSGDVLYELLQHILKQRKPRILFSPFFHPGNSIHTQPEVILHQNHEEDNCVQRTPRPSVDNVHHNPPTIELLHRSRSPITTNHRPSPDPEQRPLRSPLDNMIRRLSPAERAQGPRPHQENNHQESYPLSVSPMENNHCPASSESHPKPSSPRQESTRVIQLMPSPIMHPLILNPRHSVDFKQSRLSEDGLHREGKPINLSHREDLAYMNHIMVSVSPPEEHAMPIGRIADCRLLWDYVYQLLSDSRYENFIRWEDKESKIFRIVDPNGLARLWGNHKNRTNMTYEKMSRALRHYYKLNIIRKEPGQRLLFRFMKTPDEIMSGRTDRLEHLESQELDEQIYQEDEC

ACGATG
binding signal [1]: 1.12 fold enrichment (6-mer frequency, TF over GST control) | binding signal [2]: 1.14 fold enrichment (6-mer frequency, TF over GST control) | binding signal [3]: 1.17 fold enrichment (6-mer frequency, TF over GST control) | binding signal [4]: 1.12 fold enrichment (6-mer frequency, TF over GST control) | binding signal [5]: 1.09 fold enrichment (6-mer frequency, TF over GST control) | binding signal [6]: 1.14 fold enrichment (6-mer frequency, TF over GST control) | binding signal [7]: 1.12 fold enrichment (6-mer frequency, TF over GST control) | binding signal [8]: 1.2 fold enrichment (6-mer frequency, TF over GST control) | binding signal [9]: 1.08 fold enrichment (6-mer frequency, TF over GST control) | binding signal [10]: 1.06 fold enrichment (6-mer frequency, TF over GST control)
